# Results reported in ChEMBL document CHEMBL2218924, “A broad activity screen in support of a chemogenomic map for kinase signalling research and drug discovery” (Biochem J, 2013).
# Assays:
# [1] = biological target: T1, Ephrin type-A receptor 3 (Homo sapiens) (UniProt P29320); settings: at 10 µM
# T1 sequence (whole entry): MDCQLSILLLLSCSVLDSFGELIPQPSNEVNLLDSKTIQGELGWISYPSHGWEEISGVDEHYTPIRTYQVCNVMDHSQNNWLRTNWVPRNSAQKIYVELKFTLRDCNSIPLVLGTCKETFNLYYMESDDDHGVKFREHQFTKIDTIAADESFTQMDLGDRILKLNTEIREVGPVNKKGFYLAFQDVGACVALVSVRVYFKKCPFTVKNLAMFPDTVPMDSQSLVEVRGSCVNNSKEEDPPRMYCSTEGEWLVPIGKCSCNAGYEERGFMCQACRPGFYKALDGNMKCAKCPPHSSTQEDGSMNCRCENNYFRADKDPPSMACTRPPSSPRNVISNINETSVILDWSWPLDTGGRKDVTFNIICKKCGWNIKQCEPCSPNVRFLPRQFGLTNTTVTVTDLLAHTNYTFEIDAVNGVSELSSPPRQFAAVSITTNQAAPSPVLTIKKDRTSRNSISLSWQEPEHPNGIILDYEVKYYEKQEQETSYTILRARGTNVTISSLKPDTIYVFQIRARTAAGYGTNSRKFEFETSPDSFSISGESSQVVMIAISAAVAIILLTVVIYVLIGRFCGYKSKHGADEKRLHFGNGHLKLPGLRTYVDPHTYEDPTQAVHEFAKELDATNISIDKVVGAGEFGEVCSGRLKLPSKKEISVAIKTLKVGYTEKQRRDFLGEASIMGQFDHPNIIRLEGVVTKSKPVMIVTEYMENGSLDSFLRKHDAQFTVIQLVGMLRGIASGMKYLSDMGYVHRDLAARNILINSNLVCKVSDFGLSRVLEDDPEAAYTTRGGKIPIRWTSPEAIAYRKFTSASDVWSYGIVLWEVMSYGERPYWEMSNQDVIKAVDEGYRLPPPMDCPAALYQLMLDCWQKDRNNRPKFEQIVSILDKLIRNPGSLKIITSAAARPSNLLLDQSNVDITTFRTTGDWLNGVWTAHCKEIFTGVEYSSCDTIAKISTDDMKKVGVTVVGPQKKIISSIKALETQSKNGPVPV
# [2] = biological target: Ephrin type-A receptor 4 (Homo sapiens) (UniProt P54764); settings: at 10 µM
# Sequence of Ephrin type-A receptor 4 (Homo sapiens) (P54764 whole entry): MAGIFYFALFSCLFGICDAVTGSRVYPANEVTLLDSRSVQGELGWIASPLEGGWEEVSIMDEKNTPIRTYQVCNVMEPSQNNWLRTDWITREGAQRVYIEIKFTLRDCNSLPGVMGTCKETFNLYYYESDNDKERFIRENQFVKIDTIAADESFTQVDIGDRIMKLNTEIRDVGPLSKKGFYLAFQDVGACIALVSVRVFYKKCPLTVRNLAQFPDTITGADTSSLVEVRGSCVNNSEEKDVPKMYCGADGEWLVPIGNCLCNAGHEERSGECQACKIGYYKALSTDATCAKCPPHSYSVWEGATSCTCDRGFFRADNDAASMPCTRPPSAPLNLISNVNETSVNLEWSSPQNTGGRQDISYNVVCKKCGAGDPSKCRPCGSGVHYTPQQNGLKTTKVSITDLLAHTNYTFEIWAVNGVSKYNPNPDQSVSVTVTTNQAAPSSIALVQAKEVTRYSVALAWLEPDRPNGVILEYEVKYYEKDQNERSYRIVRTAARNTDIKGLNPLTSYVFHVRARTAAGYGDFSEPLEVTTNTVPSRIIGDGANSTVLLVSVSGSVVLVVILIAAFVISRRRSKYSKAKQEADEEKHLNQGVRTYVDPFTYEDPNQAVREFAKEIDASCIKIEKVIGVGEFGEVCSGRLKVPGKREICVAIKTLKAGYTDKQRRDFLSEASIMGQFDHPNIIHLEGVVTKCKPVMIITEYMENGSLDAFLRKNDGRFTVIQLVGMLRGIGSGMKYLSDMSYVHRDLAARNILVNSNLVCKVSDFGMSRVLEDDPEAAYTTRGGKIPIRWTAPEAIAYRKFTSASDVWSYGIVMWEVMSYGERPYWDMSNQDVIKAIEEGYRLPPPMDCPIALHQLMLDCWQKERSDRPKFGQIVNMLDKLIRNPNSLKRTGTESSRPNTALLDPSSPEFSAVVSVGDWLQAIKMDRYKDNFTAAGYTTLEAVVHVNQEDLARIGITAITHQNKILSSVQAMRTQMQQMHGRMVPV
# [3] = biological target: Ephrin type-A receptor 7 (Homo sapiens) (UniProt Q15375); settings: at 1 µM
# Sequence of Ephrin type-A receptor 7 (Homo sapiens) (Q15375 28-998 limits assumed): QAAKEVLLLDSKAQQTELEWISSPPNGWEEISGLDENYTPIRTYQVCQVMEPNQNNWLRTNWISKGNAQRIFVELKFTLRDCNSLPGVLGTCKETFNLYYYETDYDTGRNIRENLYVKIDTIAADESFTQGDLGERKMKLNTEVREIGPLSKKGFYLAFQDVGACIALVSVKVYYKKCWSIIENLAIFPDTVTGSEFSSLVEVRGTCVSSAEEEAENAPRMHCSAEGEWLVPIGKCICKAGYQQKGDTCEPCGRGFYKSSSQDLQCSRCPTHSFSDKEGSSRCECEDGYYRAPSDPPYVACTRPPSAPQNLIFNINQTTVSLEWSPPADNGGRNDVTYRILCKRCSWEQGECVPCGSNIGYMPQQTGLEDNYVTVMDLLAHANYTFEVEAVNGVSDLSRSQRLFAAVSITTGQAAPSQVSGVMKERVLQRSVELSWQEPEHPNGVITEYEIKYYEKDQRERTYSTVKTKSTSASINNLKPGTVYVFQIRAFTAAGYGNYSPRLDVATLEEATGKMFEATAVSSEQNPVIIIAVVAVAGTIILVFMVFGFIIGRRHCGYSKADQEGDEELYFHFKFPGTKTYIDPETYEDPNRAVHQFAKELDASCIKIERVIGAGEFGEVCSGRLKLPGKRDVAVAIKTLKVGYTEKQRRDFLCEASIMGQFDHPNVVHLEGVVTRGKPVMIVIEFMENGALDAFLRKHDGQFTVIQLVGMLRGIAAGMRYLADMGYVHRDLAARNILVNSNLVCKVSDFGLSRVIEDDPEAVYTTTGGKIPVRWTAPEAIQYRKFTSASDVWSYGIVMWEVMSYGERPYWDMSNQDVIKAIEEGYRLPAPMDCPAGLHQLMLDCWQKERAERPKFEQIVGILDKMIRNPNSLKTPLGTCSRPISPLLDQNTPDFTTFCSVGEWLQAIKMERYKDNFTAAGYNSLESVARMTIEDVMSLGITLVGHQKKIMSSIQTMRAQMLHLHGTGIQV
# [4] = biological target: Ephrin type-A receptor 7 (Homo sapiens) (UniProt Q15375); settings: at 10 µM
# [5] = biological target: T2, Ephrin type-A receptor 8 (Homo sapiens) (UniProt P29322); settings: at 1 µM
# T2 sequence (whole entry): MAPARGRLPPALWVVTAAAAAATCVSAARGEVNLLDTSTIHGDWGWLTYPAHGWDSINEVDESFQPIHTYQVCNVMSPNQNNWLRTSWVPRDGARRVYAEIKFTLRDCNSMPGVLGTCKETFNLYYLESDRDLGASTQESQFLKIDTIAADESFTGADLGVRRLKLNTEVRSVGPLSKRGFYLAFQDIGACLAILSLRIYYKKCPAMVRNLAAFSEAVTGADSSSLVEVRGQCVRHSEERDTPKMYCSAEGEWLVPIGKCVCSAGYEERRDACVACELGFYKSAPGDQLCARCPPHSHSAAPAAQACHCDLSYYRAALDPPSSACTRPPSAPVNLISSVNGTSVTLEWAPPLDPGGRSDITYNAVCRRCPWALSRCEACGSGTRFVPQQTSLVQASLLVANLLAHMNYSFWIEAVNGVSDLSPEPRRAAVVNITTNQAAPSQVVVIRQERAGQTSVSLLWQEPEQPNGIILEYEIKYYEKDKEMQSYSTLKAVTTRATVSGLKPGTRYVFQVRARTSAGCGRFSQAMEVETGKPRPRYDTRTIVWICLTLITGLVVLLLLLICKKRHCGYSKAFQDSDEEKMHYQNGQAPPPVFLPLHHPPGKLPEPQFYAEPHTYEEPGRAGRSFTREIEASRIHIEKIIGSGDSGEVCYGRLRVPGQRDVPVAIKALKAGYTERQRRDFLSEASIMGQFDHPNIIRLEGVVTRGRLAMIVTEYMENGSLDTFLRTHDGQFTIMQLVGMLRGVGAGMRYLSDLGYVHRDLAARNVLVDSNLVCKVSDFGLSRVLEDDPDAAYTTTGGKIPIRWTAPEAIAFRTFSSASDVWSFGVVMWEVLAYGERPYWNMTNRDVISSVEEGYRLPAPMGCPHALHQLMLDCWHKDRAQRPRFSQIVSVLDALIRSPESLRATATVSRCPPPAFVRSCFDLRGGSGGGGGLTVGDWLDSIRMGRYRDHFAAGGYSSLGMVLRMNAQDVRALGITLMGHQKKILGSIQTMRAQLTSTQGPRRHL
# [6] = biological target: T2, Ephrin type-A receptor 8 (Homo sapiens); settings: at 10 µM
# [7] = biological target: T3, Ephrin type-B receptor 1 (Homo sapiens) (UniProt P54762); settings: at 1 µM
# T3 sequence (whole entry): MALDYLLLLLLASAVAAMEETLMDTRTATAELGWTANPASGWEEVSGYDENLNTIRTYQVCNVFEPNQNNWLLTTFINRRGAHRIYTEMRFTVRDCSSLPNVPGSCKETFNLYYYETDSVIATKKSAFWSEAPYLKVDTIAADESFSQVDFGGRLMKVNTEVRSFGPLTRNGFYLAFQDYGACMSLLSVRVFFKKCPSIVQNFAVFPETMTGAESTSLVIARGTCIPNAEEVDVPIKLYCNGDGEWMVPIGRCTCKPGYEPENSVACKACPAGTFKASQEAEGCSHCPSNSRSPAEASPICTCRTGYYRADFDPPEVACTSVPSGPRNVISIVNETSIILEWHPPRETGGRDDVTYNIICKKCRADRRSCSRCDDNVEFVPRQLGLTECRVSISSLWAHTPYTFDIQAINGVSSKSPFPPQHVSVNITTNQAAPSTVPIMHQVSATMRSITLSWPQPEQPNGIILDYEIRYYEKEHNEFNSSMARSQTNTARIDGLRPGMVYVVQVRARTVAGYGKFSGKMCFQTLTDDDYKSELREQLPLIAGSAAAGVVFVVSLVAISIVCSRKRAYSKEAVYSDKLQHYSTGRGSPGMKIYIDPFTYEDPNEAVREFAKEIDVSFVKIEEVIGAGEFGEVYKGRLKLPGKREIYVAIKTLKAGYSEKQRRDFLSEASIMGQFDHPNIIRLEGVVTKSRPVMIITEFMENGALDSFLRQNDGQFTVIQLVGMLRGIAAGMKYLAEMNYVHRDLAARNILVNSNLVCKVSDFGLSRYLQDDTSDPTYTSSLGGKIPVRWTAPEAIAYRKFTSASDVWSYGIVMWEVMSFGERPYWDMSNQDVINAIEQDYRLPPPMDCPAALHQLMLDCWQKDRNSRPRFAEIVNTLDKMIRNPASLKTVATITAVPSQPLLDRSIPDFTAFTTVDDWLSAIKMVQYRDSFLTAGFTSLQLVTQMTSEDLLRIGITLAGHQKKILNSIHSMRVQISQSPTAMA
# [8] = biological target: T3, Ephrin type-B receptor 1 (Homo sapiens); settings: at 10 µM
# [9] = biological target: T4, Ephrin type-B receptor 2 (Homo sapiens) (UniProt P29323); settings: at 1 µM
# T4 sequence (whole entry): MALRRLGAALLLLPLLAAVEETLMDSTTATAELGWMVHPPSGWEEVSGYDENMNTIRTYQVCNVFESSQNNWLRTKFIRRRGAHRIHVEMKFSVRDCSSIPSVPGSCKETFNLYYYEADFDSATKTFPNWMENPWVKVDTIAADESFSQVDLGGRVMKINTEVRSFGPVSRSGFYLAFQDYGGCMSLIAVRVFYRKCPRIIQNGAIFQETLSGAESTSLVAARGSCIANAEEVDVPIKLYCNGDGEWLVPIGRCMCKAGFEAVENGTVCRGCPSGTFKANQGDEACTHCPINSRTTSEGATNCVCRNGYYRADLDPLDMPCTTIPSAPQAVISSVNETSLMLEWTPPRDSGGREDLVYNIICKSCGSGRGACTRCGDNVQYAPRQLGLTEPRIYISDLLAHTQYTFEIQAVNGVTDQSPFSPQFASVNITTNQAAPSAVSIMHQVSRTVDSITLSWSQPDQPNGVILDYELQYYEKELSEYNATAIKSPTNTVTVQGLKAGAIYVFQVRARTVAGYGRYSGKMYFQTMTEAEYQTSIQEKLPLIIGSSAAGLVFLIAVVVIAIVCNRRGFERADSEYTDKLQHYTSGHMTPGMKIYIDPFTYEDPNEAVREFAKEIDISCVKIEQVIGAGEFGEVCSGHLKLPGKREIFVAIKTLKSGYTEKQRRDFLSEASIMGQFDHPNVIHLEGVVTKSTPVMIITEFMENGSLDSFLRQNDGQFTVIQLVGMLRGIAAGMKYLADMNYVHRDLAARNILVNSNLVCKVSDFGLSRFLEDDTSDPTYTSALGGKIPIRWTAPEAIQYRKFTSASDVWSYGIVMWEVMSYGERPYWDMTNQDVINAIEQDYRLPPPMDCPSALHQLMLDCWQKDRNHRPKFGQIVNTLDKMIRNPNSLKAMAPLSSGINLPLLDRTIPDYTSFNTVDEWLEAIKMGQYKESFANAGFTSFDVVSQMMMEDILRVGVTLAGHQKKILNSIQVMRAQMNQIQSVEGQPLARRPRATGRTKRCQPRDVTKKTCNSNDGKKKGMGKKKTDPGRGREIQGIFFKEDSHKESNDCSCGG
# [10] = biological target: T4, Ephrin type-B receptor 2 (Homo sapiens); settings: at 10 µM
# [11] = biological target: T5, Ephrin type-B receptor 3 (Homo sapiens) (UniProt P54753); settings: at 1 µM
# T5 sequence (whole entry): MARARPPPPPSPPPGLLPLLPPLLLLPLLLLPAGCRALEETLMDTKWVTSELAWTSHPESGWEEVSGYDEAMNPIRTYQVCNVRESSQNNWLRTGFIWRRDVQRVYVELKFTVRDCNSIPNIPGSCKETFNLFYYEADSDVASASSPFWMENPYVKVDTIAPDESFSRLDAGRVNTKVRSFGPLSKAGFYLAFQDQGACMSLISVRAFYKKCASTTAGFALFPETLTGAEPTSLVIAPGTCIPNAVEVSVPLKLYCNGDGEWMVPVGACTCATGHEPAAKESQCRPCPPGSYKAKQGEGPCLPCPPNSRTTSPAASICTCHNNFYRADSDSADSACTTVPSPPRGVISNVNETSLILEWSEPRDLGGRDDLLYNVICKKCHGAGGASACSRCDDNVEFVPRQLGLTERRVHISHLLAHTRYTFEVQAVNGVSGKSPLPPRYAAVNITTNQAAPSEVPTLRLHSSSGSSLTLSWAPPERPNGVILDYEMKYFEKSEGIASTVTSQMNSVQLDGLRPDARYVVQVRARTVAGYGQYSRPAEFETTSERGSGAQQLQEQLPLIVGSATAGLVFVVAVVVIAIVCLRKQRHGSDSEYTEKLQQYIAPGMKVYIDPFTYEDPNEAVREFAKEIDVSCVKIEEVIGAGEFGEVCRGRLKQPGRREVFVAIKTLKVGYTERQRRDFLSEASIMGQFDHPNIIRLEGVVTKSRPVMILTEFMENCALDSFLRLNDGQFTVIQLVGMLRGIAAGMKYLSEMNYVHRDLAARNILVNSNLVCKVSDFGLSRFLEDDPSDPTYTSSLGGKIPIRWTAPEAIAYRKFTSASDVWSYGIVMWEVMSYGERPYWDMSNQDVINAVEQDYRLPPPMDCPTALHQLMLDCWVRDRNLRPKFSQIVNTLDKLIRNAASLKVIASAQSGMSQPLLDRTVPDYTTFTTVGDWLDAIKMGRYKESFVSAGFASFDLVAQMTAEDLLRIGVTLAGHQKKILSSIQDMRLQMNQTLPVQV
# [12] = biological target: T5, Ephrin type-B receptor 3 (Homo sapiens); settings: at 10 µM
# [13] = biological target: T6, Ephrin type-B receptor 4 (Homo sapiens) (UniProt P54760); settings: at 1 µM
# T6 sequence (whole entry): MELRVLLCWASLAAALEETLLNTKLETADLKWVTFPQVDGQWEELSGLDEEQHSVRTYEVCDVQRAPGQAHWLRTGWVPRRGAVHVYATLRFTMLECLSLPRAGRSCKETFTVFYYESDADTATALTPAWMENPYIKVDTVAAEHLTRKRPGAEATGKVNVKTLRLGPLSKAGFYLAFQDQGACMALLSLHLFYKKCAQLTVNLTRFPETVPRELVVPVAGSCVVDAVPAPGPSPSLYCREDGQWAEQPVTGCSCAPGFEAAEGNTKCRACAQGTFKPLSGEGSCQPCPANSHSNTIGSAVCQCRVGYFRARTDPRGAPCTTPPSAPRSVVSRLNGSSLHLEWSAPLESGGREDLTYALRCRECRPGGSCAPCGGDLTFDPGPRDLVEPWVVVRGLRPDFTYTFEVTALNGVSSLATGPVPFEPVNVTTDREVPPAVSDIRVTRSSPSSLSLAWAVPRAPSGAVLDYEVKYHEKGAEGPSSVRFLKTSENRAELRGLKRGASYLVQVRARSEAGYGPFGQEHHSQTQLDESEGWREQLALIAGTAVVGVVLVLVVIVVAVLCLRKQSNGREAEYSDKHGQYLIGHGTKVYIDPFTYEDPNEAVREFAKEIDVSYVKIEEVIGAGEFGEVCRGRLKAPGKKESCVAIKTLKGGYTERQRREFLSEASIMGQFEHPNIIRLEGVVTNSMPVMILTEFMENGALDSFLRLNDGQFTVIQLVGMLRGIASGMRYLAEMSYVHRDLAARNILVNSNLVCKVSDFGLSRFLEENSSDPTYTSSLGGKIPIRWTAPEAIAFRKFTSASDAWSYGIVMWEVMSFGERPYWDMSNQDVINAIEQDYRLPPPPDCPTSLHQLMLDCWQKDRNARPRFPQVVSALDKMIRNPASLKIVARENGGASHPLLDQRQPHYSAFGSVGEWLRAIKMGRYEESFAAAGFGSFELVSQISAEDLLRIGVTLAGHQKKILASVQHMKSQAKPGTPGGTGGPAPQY
# [14] = biological target: T6, Ephrin type-B receptor 4 (Homo sapiens); settings: at 10 µM
# [15] = biological target: Receptor tyrosine-protein kinase erbB-4 (Homo sapiens) (UniProt Q15303); settings: at 1 µM
# Sequence of Receptor tyrosine-protein kinase erbB-4 (Homo sapiens) (Q15303 whole entry): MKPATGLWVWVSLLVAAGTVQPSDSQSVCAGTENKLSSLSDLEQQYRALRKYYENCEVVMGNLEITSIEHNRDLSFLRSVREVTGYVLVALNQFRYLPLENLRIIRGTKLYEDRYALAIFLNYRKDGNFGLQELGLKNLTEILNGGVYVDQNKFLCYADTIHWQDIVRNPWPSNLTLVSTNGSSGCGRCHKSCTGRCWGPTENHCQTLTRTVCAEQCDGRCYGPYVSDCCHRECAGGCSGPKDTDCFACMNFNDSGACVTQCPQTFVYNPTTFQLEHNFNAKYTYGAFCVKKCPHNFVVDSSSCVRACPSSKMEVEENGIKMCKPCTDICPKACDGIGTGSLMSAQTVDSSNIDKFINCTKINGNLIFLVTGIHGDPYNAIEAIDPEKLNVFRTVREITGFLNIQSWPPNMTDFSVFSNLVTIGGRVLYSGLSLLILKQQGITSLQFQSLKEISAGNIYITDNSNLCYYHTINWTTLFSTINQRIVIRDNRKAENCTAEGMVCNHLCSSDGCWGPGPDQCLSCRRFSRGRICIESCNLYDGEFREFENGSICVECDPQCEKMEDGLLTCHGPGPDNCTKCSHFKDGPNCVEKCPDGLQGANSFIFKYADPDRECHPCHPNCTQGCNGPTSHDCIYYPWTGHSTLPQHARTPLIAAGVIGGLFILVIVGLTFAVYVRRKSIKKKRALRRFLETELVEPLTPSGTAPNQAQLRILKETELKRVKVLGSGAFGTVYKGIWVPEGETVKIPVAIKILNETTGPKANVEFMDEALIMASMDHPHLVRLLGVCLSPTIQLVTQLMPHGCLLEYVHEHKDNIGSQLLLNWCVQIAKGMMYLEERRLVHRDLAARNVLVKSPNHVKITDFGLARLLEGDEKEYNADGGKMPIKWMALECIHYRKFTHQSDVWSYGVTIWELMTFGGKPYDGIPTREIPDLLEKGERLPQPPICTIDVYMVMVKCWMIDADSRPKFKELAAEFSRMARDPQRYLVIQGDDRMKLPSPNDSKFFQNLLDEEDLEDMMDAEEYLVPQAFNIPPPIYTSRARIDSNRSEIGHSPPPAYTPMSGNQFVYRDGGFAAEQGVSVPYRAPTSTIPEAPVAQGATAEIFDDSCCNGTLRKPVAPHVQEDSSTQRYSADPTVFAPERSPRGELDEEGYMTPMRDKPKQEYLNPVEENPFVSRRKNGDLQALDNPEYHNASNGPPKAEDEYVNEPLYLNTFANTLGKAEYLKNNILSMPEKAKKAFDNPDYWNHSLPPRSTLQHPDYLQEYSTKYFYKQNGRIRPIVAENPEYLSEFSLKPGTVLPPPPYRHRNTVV
# [16] = biological target: Receptor tyrosine-protein kinase erbB-4 (Homo sapiens) (UniProt Q15303); settings: at 10 µM
# [17] = biological target: Focal adhesion kinase 1 (Homo sapiens) (UniProt Q05397); settings: at 1 µM
# Sequence of Focal adhesion kinase 1 (Homo sapiens) (Q05397 2-1052 limits assumed): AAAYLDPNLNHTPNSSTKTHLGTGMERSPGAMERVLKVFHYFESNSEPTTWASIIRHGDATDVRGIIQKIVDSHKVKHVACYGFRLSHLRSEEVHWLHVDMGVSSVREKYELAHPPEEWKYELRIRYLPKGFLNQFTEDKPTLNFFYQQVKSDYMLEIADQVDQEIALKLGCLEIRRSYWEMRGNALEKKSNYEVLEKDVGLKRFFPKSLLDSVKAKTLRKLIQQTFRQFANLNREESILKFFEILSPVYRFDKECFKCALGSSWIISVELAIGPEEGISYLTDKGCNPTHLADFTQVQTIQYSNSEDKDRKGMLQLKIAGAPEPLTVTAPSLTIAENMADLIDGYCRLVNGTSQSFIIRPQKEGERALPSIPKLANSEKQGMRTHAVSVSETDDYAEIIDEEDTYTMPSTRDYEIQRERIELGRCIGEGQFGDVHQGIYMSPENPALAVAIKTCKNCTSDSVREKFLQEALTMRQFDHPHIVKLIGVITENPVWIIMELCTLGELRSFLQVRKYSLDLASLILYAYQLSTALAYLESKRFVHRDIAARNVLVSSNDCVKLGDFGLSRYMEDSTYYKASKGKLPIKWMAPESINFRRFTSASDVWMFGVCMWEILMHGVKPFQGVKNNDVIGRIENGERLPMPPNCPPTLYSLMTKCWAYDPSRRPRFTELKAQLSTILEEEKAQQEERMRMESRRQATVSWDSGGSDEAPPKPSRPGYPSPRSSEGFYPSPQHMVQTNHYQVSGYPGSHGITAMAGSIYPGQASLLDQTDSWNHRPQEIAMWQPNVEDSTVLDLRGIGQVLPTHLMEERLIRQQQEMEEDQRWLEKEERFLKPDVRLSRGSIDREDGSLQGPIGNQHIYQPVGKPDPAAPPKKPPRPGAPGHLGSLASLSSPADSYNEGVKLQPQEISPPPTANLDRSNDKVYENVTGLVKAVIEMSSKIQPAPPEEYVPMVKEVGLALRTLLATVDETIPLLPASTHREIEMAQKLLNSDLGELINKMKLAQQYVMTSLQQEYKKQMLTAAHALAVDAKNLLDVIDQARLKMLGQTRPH
structure (smiles),measurement,setting,value
CCN(CC)C(=O)c1ccc(Nc2nc(OCC3CCCCC3)c3nc[nH]c3n2)cc1,residual activity,[1],60%
same,residual activity,[2],73%
same,residual activity,[3],71%
same,residual activity,[4],7%
same,residual activity,[5],97%
same,residual activity,[6],64%
same,residual activity,[7],68%
same,residual activity,[8],4%
same,residual activity,[9],103%
same,residual activity,[10],32%
same,residual activity,[11],102% (inactive)
same,residual activity,[12],52%
same,residual activity,[13],72%
same,residual activity,[14],12%
same,residual activity,[15],74%
same,residual activity,[16],34%
same,residual activity,[17],72%
